Records with an inconclusive call do not appear. Calls of active or inactive are those of the source. Calls come from the whole dose curve; as a rule, active = well fitted inhibition curve with a large enough effect; inconclusive = small, poorly fitted or top-dose-only effect; inactive = no such curve, though single readings can be large or run the other way.
Assay: qHTS assay for measurement of the activity of small molecule inhibitors on Zika virus induced Caspase-3 activity in human astrocytoma cells (AID 1224859);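 for activity change, negative = inhibition: plate controls were ZIKV-infected untreated cells for no effect and uninfected cells for full effect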
Conditions: SNB-19 ZIKV-induced caspase-3/7, luminescence, 6 h; series mostly up to 45.7 µM; activity change, negative = inhibition: at the top concentration
Outline: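 Compound added 1 h pre-infection; ZIKV 2 FFU/cell on SNB-19 cells, 6 h, 37 C/5% CO2. Caspase-Glo 3/7 luminescence; values as % inhibition of ZIKV-induced caspase activity.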
Potency is the fitted concentration of half-maximal effect.

| SMILES | activity change, negative = inhibition | Potency |
| --- | --- | --- |
| O=c1[nH]nc(OCCCc2ccc(Cl)cc2)c(NCc2cccnc2)c1Br | -5.3% (inactive) |  |
| CC[C@H]1OC(=O)[C@H](C)[C@@H](O[C@H]2C[C@@](C)(OC)[C@@H](O)[C@H](C)O2)[C@H](C)[C@@H](O[C@@H]2O[C@H](C)C[C@H](N(C)C)[C@H]2O)[C@](C)(O)C[C@H](C)C(=NOCOCCOC)[C@H](C)[C@@H](O)[C@]1(C)O | -11.4% (inactive) |  |
| NC(N)=Nc1nc(CSCCC(N)=NS(N)(=O)=O)cs1 | 8.88% (inactive) |  |
| COc1cc2nc(-c3cc(F)ccc3O)nc(N[C@@H]3CNC[C@@H]3C(C)(C)O)c2cc1OC | 26.8% (inactive) |  |
| Cc1[nH]c(C=C2C(=O)Nc3ccc(S(=O)(=O)N(C)c4cccc(Cl)c4)cc32)c(C)c1C(=O)N1CCN(C)CC1 | 99.9% (inactive) |  |
| C#CCN(C)CC1=Cc2ccccc2Oc2ccccc21 | -3.58% (inactive) |  |
| Cc1ccccc1C(=O)c1ccc(Nc2ccc(Br)cc2N)cc1Cl | 16.6% (inactive) |  |
| CN(CC=CC#CC(C)(C)C)Cc1cccc2ccccc12 | 20.3% (inactive) |  |
| CC(O)=C(C#N)C(=O)Nc1ccc(C(F)(F)F)cc1 |  | 1.18 µM (active) |
| CC(C)C[C@@H](C(=O)N[C@H](C(=O)OC1CCCC1)c1ccccc1)[C@H](O)C(=O)NO | 10.1% (inactive) |  |
| COc1c(C)c2c(c(O)c1CC=C(C)CCC(=O)O)C(=O)OC2 | 20.1% (inactive) |  |
| CC(C)CN(C[C@H](O)[C@H](Cc1ccccc1)NC(=O)O[C@H]1CCOC1)S(=O)(=O)c1ccc(N)cc1 | 9.41% (inactive) |  |
| COc1ccc(-c2nc3ccc(C4=NNC(=O)CC4C)cc3[nH]2)cc1 (configuration not stated) | 12.2% (inactive) |  |
| CCCCC(F)(F)[C@@]1(O)CC[C@H]2[C@H](CC(=O)[C@@H]2CCCCCCC(=O)O)O1 | -4.94% (inactive) |  |
| CC1(C)[C@H]2CC[C@]3(C)[C@@H](C(=O)C=C4[C@@H]5C[C@@](C)(C(=O)O)CC[C@]5(C)CC[C@]43C)[C@@]2(C)CC[C@@H]1O | 13.9% (inactive) |  |
| O=c1[nH]c(=O)n([C@H]2C[C@@H](O)[C@@H](CO)O2)cc1C(F)(F)F | 11% (inactive) |  |
| Nc1ncnc2c1ncn2[C@@H]1O[C@H](CO)[C@@H](O)[C@@H]1O | 12.9% (inactive) |  |
| CC(NCCc1ccc(O)cc1)C(O)c1ccc(O)cc1 (configuration not stated) | 7.32% (inactive) |  |

| SMILES | activity change, negative = inhibition | Potency |
| --- | --- | --- |
| NC(=O)c1ncn([C@@H]2O[C@H](CO)[C@@H](O)[C@@H]2O)n1 | -18.8% (inactive) |  |
| O=C(c1ccc(C(=O)N2CCC(N3CCCC3)CC2)c(Nc2ccccc2)c1)N1CCC(N2CCCC2)CC1 | 27.3% (inactive) |  |
| C[C@@H]1[C@H](O)[C@@H](C)C=CC=CC=CC=CC=CC=CC=C[C@H](O[C@@H]2O[C@H](C)[C@H](O)[C@H](N)[C@@H]2O)C[C@@H]2O[C@](O)(C[C@@H](O)C[C@@H](O)[C@H](O)CC[C@@H](O)C[C@@H](O)CC(=O)O[C@H]1C)C[C@H](O)[C@@H]2C(=O)O | -5.88% (inactive) |  |
| NS(=O)(=O)c1cc(Cl)c(Cl)c(S(N)(=O)=O)c1 | 15.1% (inactive) |  |
| COc1cc(Cl)cn2c(-c3cccc(NC4CNC4)n3)cnc12 | 10.4% (inactive) |  |
| CN1CCc2c(n(Cc3ccc(C(=O)NO)cc3)c3ccccc23)C1 | 63.3% (inactive) |  |
| CC(C)C[C@@H](N)[C@H](O)C(=O)N[C@H](C(=O)N[C@H](C(=O)N[C@@H](CC(=O)O)C(=O)O)C(C)C)C(C)C | -1.68% (inactive) |  |
| CC1(C)C(N(O)C(=O)Nc2ccc(Cl)cc2)N(c2ccc(Cl)cc2)C(=O)N1CC(=O)NN=CC=Cc1ccc([N+](=O)[O-])o1 (configuration not stated) | 1.25% (inactive) |  |
| Cc1cc(NC(=O)Nc2ccc(N(C)C)cc2)c2cc(F)cc(F)c2n1 | -12.8% (inactive) |  |
| CCNC(=O)Nc1ccc(Oc2ncnc(N)c2C=NOC)cc1Cl | 43.7% (inactive) |  |
| C=C1c2cccc(O)c2C(O)=C2C(=O)[C@@]3(O)C(O)=C(C(N)=O)C(=O)[C@@H](N(C)C)[C@@H]3[C@@H](O)[C@H]12 | -2.6% (inactive) |  |
| CCCC1OC2C[C@@H]3[C@H]4CCC5=CC(=O)C=C[C@]5(C)[C@H]4C(O)C[C@]3(C)[C@]2(C(=O)CO)O1 (some centres not stated) | 19% (inactive) |  |
| O=C(O)C1=CC(O)C(O)[C@H](O)C1 (some centres not stated) | 14.3% (inactive) |  |
| CCCCCCCCCCCCCC(=O)N[C@H](CO)[C@H](O)c1ccc([N+](=O)[O-])cc1 | 3.62% (inactive) |  |
| Cc1cc2nc3c(=O)[nH]c(=O)nc-3n(CC(O)C(O)C(O)CO)c2cc1C (configuration not stated) | -3.99% (inactive) |  |
| N#Cc1c(N(CC(=O)O)CC(=O)O)sc(C(=O)O)c1CC(=O)O | 11.4% (inactive) |  |
| O=C(O)CCNc1cc(N2CCc3ccccc3CC2)nc(-c2ccccn2)n1 | -15.8% (inactive) |  |
| CN1CCN(c2ncc(-c3cc(Cl)cc(Cl)c3Cl)c(N)n2)CC1 | 7.22% (inactive) |  |

Assay: qHTS Screen of the MIPE 4.0 Collection Against Ewings Sarcoma (RDES) (AID 1259252); note: nearly all actives have a fitted effect of over 35% in size;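 for viability (percent of control): 100% = DMSO-treated cells and 0% = medium-only wells without cells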
Conditions: RD-ES Ewing sarcoma viability, CellTiter-Glo, 48 h; series mostly up to 45.8 µM; viability (percent of control): at the top concentration
Outline: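 After a 4 h attachment period in RPMI/5% FBS, cells were pin-dosed with test compounds; DMSO served as negative and 9.2 uM bortezomib (final) as positive control. Luminescent CellTiter-Glo signal at 48 h defined viability.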

| SMILES | Potency | viability (percent of control) |
| --- | --- | --- |
| O=c1[nH]nc(OCCCc2ccc(Cl)cc2)c(NCc2cccnc2)c1Br | 18.7 µM (active) |  |
| CC[C@H]1OC(=O)[C@H](C)[C@@H](O[C@H]2C[C@@](C)(OC)[C@@H](O)[C@H](C)O2)[C@H](C)[C@@H](O[C@@H]2O[C@H](C)C[C@H](N(C)C)[C@H]2O)[C@](C)(O)C[C@H](C)C(=NOCOCCOC)[C@H](C)[C@@H](O)[C@]1(C)O |  | 105% (inactive) |
| NC(N)=Nc1nc(CSCCC(N)=NS(N)(=O)=O)cs1 | 11.8 µM (active) |  |
| COc1cc2nc(-c3cc(F)ccc3O)nc(N[C@@H]3CNC[C@@H]3C(C)(C)O)c2cc1OC | 23.5 µM (active) |  |
| Cc1[nH]c(C=C2C(=O)Nc3ccc(S(=O)(=O)N(C)c4cccc(Cl)c4)cc32)c(C)c1C(=O)N1CCN(C)CC1 | 26.4 µM (active) |  |
| C#CCN(C)CC1=Cc2ccccc2Oc2ccccc21 |  | 120% (inactive) |
| Cc1ccccc1C(=O)c1ccc(Nc2ccc(Br)cc2N)cc1Cl | 23.5 µM (active) |  |
| CN(CC=CC#CC(C)(C)C)Cc1cccc2ccccc12 |  | 97.5% (inactive) |
| CC(O)=C(C#N)C(=O)Nc1ccc(C(F)(F)F)cc1 | 23.5 µM (active) |  |
| CC(C)C[C@@H](C(=O)N[C@H](C(=O)OC1CCCC1)c1ccccc1)[C@H](O)C(=O)NO | 26.4 µM (active) |  |
| COc1c(C)c2c(c(O)c1CC=C(C)CCC(=O)O)C(=O)OC2 | 3.72 µM (active) |  |
| CC(C)CN(C[C@H](O)[C@H](Cc1ccccc1)NC(=O)O[C@H]1CCOC1)S(=O)(=O)c1ccc(N)cc1 | 16.6 µM (active) |  |
| COc1ccc(-c2nc3ccc(C4=NNC(=O)CC4C)cc3[nH]2)cc1 (configuration not stated) |  | 98.6% (inactive) |
| CCCCC(F)(F)[C@@]1(O)CC[C@H]2[C@H](CC(=O)[C@@H]2CCCCCCC(=O)O)O1 | 2.64 µM (active) |  |
| CC1(C)[C@H]2CC[C@]3(C)[C@@H](C(=O)C=C4[C@@H]5C[C@@](C)(C(=O)O)CC[C@]5(C)CC[C@]43C)[C@@]2(C)CC[C@@H]1O |  | 117% (inactive) |
| O=c1[nH]c(=O)n([C@H]2C[C@@H](O)[C@@H](CO)O2)cc1C(F)(F)F | 5.26 µM (active) |  |
| Nc1ncnc2c1ncn2[C@@H]1O[C@H](CO)[C@@H](O)[C@@H]1O | 16.6 µM (active) |  |
| CC(NCCc1ccc(O)cc1)C(O)c1ccc(O)cc1 (configuration not stated) |  | 127% (inactive) |

| SMILES | Potency | viability (percent of control) |
| --- | --- | --- |
| NC(=O)c1ncn([C@@H]2O[C@H](CO)[C@@H](O)[C@@H]2O)n1 |  | 138% (inactive) |
| O=C(c1ccc(C(=O)N2CCC(N3CCCC3)CC2)c(Nc2ccccc2)c1)N1CCC(N2CCCC2)CC1 | 16.6 µM (active) |  |
| C[C@@H]1[C@H](O)[C@@H](C)C=CC=CC=CC=CC=CC=CC=C[C@H](O[C@@H]2O[C@H](C)[C@H](O)[C@H](N)[C@@H]2O)C[C@@H]2O[C@](O)(C[C@@H](O)C[C@@H](O)[C@H](O)CC[C@@H](O)C[C@@H](O)CC(=O)O[C@H]1C)C[C@H](O)[C@@H]2C(=O)O | 0.105 µM (active) |  |
| NS(=O)(=O)c1cc(Cl)c(Cl)c(S(N)(=O)=O)c1 |  | 112% (inactive) |
| COc1cc(Cl)cn2c(-c3cccc(NC4CNC4)n3)cnc12 | 26.4 µM (active) |  |
| CN1CCc2c(n(Cc3ccc(C(=O)NO)cc3)c3ccccc23)C1 | 14.8 µM (active) |  |
| CC(C)C[C@@H](N)[C@H](O)C(=O)N[C@H](C(=O)N[C@H](C(=O)N[C@@H](CC(=O)O)C(=O)O)C(C)C)C(C)C | 20.9 µM (active) |  |
| CC1(C)C(N(O)C(=O)Nc2ccc(Cl)cc2)N(c2ccc(Cl)cc2)C(=O)N1CC(=O)NN=CC=Cc1ccc([N+](=O)[O-])o1 (configuration not stated) | 26.4 µM (active) |  |
| Cc1cc(NC(=O)Nc2ccc(N(C)C)cc2)c2cc(F)cc(F)c2n1 |  | 117% (inactive) |
| CCNC(=O)Nc1ccc(Oc2ncnc(N)c2C=NOC)cc1Cl | 8.33 µM (active) |  |
| C=C1c2cccc(O)c2C(O)=C2C(=O)[C@@]3(O)C(O)=C(C(N)=O)C(=O)[C@@H](N(C)C)[C@@H]3[C@@H](O)[C@H]12 | 20.9 µM (active) |  |
| CCCC1OC2C[C@@H]3[C@H]4CCC5=CC(=O)C=C[C@]5(C)[C@H]4C(O)C[C@]3(C)[C@]2(C(=O)CO)O1 (some centres not stated) |  | 111% (inactive) |
| O=C(O)C1=CC(O)C(O)[C@H](O)C1 (some centres not stated) |  | 127% (inactive) |
| CCCCCCCCCCCCCC(=O)N[C@H](CO)[C@H](O)c1ccc([N+](=O)[O-])cc1 |  | 110% (inactive) |
| Cc1cc2nc3c(=O)[nH]c(=O)nc-3n(CC(O)C(O)C(O)CO)c2cc1C (configuration not stated) |  | 143% (inactive) |
| N#Cc1c(N(CC(=O)O)CC(=O)O)sc(C(=O)O)c1CC(=O)O |  | 116% (inactive) |
| O=C(O)CCNc1cc(N2CCc3ccccc3CC2)nc(-c2ccccn2)n1 | 26.4 µM (active) |  |
| CN1CCN(c2ncc(-c3cc(Cl)cc(Cl)c3Cl)c(N)n2)CC1 |  | 113% (inactive) |
